# Calls of active or inactive are those of the source. Unless noted, no rule for the calls is given here.
# Key:
# [1] = HepG2 liver cancer cell viability effects, profiling panel, resazurin fluorescence, 24 h, PK04 Diversity Set (AID 1172); details: higher = more signal
# [2] = basal S. cerevisiae growth modulation, no modifier, primary screen, OD600, strain BY4716, 24 h, basal condition (AID 1173); details: OD600, 24 h, higher = more signal, called active from +8 up or from −8 down
# [3] = MM1S myeloma cell viability, profiling panel, resazurin fluorescence, basal, 24 h, PK04 Diversity Set (AID 1174); details: higher = more signal, called active from +8 up or from −8 down;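 also: MM1S multiple myeloma cell line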
# [4] = target: Dihydroorotate dehydrogenase (quinone), mitochondrial (Plasmodium falciparum (isolate 3D7)) (UniProt Q08210); test: PfDHODH enzyme inhibitors, primary screen, biochemical, C-terminal His tag, absorbance 600 nm (AID 1175); details: DCIP absorbance 600 nm, higher = more signal, called active from +8 up or from −8 down;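 also: recombinant parasite enzyme with a five histidine tag at its C terminus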
# Dihydroorotate dehydrogenase (quinone), mitochondrial (Plasmodium falciparum (isolate 3D7)), sequence (Q08210 whole entry, looked up): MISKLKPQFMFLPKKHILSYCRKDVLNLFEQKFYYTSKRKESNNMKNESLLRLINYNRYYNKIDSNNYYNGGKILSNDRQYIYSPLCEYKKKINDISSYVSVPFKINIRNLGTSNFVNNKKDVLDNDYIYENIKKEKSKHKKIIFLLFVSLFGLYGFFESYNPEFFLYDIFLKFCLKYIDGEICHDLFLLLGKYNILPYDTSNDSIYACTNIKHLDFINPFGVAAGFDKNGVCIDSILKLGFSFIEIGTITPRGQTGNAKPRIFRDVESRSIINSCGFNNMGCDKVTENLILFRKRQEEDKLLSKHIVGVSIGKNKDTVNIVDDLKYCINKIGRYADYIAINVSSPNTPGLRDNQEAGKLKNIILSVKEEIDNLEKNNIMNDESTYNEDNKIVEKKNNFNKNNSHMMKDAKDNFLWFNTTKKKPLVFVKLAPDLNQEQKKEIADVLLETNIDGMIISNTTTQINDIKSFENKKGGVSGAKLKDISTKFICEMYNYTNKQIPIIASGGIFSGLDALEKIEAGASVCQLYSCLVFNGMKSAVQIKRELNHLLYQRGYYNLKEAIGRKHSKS
# [5] = P. aeruginosa biofilm formation inhibitors, primary screen, strain PAO1, LB-PBS medium, absorbance 600 nm (AID 1176); details: P. aeruginosa PAO1 growth/biofilm, A600, 12 h; higher = more signal
# [6] = S. cerevisiae RM11-1a growth modifiers, primary screen, strain RM11-1a, OD600, basal, 24 h (AID 1177); details: OD600, 24 h, higher = more signal, called active from +8 up or from −8 down;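 also: cultures grown under basal conditions with no added stressor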
# [7] = E. coli acrAB mutant growth effects, primary screen, E. coli filamentation inducers, strain DRC39, OD650, 24 h (AID 1178); details: higher = more signal, called active from +8 up or from −8 down;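 also: growth measured as culture turbidity by optical density at 650 nm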
# [8] = E. coli acrAB mutant growth effects, primary screen, E. coli filamentation inducers, strain DRC39, OD650, 48 h (AID 1179);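 also: screen aims at cell division blockers that make cells filament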; details: E. coli DRC39 delta-acrAB growth, higher = more signal, called active from +8 up or from −8 down
# [9] = RPMI8226 myeloma cell viability, profiling panel, resazurin fluorescence, basal, 24 h, PK04 Diversity Set (AID 1180); details: higher = more signal;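 also: RPMI8826 multiple myeloma cell line at 5000 cells per well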
# [10] = target: E3 ubiquitin-protein ligase XIAP (Homo sapiens) (UniProt P98170); test: XIAP binders, primary screen, biophysical, small-molecule microarray, fluorescence 635 nm (AID 1181); details: small-molecule microarray binding, higher = more signal;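 also: score merges 667 nm emission and signal to noise over triplicate slides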
# E3 ubiquitin-protein ligase XIAP (Homo sapiens), sequence (P98170 whole entry, looked up): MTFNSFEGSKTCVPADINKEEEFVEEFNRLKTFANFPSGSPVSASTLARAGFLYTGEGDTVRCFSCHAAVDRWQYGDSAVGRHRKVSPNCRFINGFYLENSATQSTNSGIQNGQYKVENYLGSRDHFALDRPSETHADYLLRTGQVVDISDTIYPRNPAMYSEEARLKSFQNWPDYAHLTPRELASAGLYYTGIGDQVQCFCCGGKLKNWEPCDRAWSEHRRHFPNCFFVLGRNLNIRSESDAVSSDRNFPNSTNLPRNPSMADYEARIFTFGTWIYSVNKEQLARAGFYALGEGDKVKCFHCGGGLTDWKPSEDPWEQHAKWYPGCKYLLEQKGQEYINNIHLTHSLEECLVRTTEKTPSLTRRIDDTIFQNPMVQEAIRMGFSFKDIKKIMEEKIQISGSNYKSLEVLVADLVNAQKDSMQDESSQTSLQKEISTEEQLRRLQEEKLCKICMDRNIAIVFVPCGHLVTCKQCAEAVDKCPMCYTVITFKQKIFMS
# [11] = system: XIP peptide (Xip251-270) binding; test: small-molecule binders of XIP peptide, primary screen, biochemical, small-molecule microarray, fluorescence 635/667 nm, 0.1 µg/mL protein (AID 1182); details: fluorescent protein binding, 635 nm, higher = more signal, called active from +8 up or from −8 down
# XIP peptide (Xip251-270) = test: small-molecule binders of XIP peptide, primary screen, biochemical, small-molecule microarray, fluorescence 635/667 nm, 0.5 µg/mL protein (AID 1183); details: small-molecule microarray binding, fluorescence 635 nm; higher = more signal
# [12] = Plasmodium falciparum growth inhibition, primary screen, strain 3D7, DAPI fluorescence, 100 nL (AID 1184);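 also: parasites grown inside human red blood cells in medium with human serum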; details: P. falciparum 3D7 growth, 3 d, higher = more signal
# [13] = target: Homeobox protein Hox-A13 (Mus musculus) (UniProt Q62424); test: inhibitors of HoxA13-DNA binding, primary screen, biochemical, fluorescence polarization, labeled oligonucleotide (AID 1185); details: 15 min, higher = more signal, called active from +8 up or from −8 down
# Homeobox protein Hox-A13 (Mus musculus), sequence (Q62424 whole entry, looked up): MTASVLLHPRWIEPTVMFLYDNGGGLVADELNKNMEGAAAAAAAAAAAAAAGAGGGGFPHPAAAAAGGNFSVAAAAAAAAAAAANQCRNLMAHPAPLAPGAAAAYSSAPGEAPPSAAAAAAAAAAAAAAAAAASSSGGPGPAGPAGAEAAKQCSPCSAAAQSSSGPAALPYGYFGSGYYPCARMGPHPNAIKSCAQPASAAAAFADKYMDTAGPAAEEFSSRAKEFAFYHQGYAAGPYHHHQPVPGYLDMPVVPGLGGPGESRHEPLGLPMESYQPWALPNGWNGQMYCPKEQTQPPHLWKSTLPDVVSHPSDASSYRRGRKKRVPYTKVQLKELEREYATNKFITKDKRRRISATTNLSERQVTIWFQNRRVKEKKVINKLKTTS
SMILES,z-score [1],z-score [2],z-score [3],composite z-score [4],z-score [5],z-score [6],z-score [7],z-score [8],z-score [9],composite z-score [10],composite z-score [11],composite z-score (XIP peptide (Xip251-270)),z-score [12],z-score [13]
CO[C@@H]1COC(=O)CC=C[C@@H](C)COC(=O)[C@H](COCc2ccccc2)NC(=O)CC=C[C@H]1C,-0.466,-0.591 (inactive),0.579 (inactive),0.777 (inactive),-0.969 (inactive),0.158 (inactive),0.489 (inactive),-0.0248 (inactive),0.783,0.122,0.0912 (inactive),-0.453,-1.02,-0.119 (inactive)
COc1ccc(-c2nc3c(c4c2C[C@H](C)OC4)CN(CCC(C)C)CC3)cc1,-0.182,-0.827 (inactive),-0.145 (inactive),-0.133 (inactive),0.262 (inactive),0.602 (inactive),1.15 (inactive),0.479 (inactive),-0.239,-0.0559,0.731 (inactive),0.653,0.888,-5.51 (inactive)
CO[C@H]1COC(=O)[C@H](C)NC(=O)[C@@H](C)COC(=O)CC=C[C@@H]1C,-0.279,-0.518 (inactive),0.0346 (inactive),-0.0114 (inactive),-0.443 (inactive),-0.477 (inactive),0.327 (inactive),1.3 (inactive),0.0991,0.0593,0.166 (inactive),0.518,0.336,-0.467 (inactive)
CCc1cc2c(nc1CC)CCN(CCC(C)=NOC(C)CN1CCCc3nc(C)c(C)cc31)C2 (centres undefined),-0.644,-0.822 (inactive),-0.845 (inactive),0.244 (inactive),0.429 (inactive),-0.173 (inactive),0.278 (inactive),-1.71 (inactive),-0.615,1.13,1.36 (inactive),0.561,0.74,-9.89 (active)
CCOC(=O)[C@H](CC(C)C)NC(=O)CCC1CC(OC(=O)NCc2cccc3ccccc23)CC2(CCCC(COC(=O)NCCc3ccccc3OC)O2)O1 (some centres undefined),0.563,-0.581 (inactive),0.072 (inactive),-0.987 (inactive),0.684 (inactive),-0.0922 (inactive),-0.436 (inactive),-0.141 (inactive),-0.31,-0.134,1.05 (inactive),0.623,-1.83,-3.13 (inactive)
COc1ccc(O[C@H]2C=C[C@@H](c3ccccc3)O[C@@H]2COC(=O)CCC(C)=NO[C@H](C)c2cn([C@@H]3COC[C@H]3O)nn2)cc1,0.896,-0.419 (inactive),-0.191 (inactive),-4.78 (inactive),-0.467 (inactive),-0.572 (inactive),-1.09 (inactive),-0.033 (inactive),0.18,-0.138,0.0628 (inactive),0.596,-1.52,-6.96 (inactive)
CC(=O)OC[C@H]1O[C@@H](ON=C(C)CCN2CCc3nc(-c4ccccc4)c(-c4ccccc4)cc3C2)[C@H](OC(C)=O)[C@@H](OC(C)=O)[C@@H]1OC(C)=O,-0.182,-0.909 (inactive),-0.653 (inactive),-0.24 (inactive),0.0039 (inactive),-0.127 (inactive),-1.11 (inactive),-2.14 (inactive),-0.323,0.0819,0.0113 (inactive),0.71,-1.08,-5.05 (inactive)
C=CC[C@@H]1C=C[C@H](ON=C(C)CCN2CCc3nc(CC)c(CC)cc3C2)[C@@H](CO)O1,-0.127,-0.392 (inactive),-0.439 (inactive),-1.29 (inactive),-0.0417 (inactive),0.189 (inactive),0.0116 (inactive),0.138 (inactive),-0.639,0.0178,0.0621 (inactive),-0.0738,-0.163,-5.51 (inactive)
CC(=O)OC[C@H]1O[C@@H](ON=C[C@@H](C)[C@H](OCc2ccccc2)C(C)C)[C@H](OC(C)=O)[C@@H](OC(C)=O)[C@@H]1OC(C)=O,-1.04,0.0426 (inactive),-2.37 (inactive),-0.269 (inactive),1.01 (inactive),-0.519 (inactive),0.153 (inactive),0.722 (inactive),-0.8,-0.162,-0.182 (inactive),0.0517,0.317,-4.44 (inactive)
CCOC(=O)[C@H](Cc1ccccc1)NC(=O)CCC1CC(OC(=O)NCc2ccc3c(c2)OCO3)CC2(CCCC(COC(=O)NCc3cccc(C(F)(F)F)c3)O2)O1 (some centres undefined),-0.302,-1.17 (inactive),1.12 (inactive),-2.76 (inactive),-0.813 (inactive),0.234 (inactive),-1.21 (inactive),-0.793 (inactive),0.352,0.309,0.19 (inactive),0.109,-2.01,-0.531 (inactive)
CO[C@@H]1COC(=O)CCC[C@@H](C)[C@H](OC)COC(=O)[C@H](Cc2ccccc2)NC(=O)CC=C[C@H]1C,0.229,-0.987 (inactive),-0.15 (inactive),0.615 (inactive),-0.291 (inactive),0.926 (inactive),0.024 (inactive),0.407 (inactive),1.05,0.0155,0.0232 (inactive),-0.282,-1.34,-3.5 (inactive)
CC(C)(C)N1C(=O)[C@H]2[C@H]3[C@H](O)[C@H](O)CC(=NOCc4ccccc4)[C@@H]3CC[C@H]2C1=O,-1.74,-0.245 (inactive),-0.637 (inactive),-1.36 (inactive),0.246 (inactive),-2.23 (inactive),-0.474 (inactive),-0.0278 (inactive),-1.34,-0.0735,0.691 (inactive),0.779,0.281,1.12 (inactive)
CO[C@H]1COC(=O)[C@@H]2CCCN2C(=O)CC=C[C@@H](C)[C@H](OC)COC(=O)CC=C[C@@H]1C,0.233,-1.16 (inactive),0.89 (inactive),-0.652 (inactive),0.696 (inactive),-2.08 (inactive),1.04 (inactive),0.375 (inactive),-0.395,-0.137,0.371 (inactive),0.298,0.372,-0.346 (inactive)
CC(C)=NOCc1ccc(-c2cc(-c3ccccc3)no2)cc1,-0.503,0.288 (inactive),-0.284 (inactive),0.21 (inactive),-0.446 (inactive),-0.194 (inactive),0.302 (inactive),0.387 (inactive),-0.424,0.103,-0.191 (inactive),-0.0722,0.382,0.736 (inactive)
C[C@@H](c1ccccc1)N1C(=O)[C@H]2[C@H]3[C@H](O)[C@H](O)CC(=NNC(=O)OCc4ccccc4)[C@H]3CC[C@H]2C1=O,0.2,0.976 (inactive),-0.139 (inactive),0.749 (inactive),0.413 (inactive),0.993 (inactive),-0.327 (inactive),-0.462 (inactive),0.368,-0.163,-0.724 (inactive),-0.131,-0.547,-5.68 (inactive)
COc1ccc(O[C@H]2C=C[C@@H](c3ccccc3)O[C@@H]2CON=C[C@@H](C)[C@H](OCc2ccccc2)C(C)C)cc1,-0.821,0.742 (inactive),-1.69 (inactive),-0.896 (inactive),-0.348 (inactive),0.443 (inactive),0.335 (inactive),1.01 (inactive),-0.854,0.144,0.0702 (inactive),-0.126,-0.118,-0.538 (inactive)
Cc1cc(C)c(-c2cc([C@H](C)ON=C3[C@H]4CCn5c(=O)n(-c6ccccc6)c(=O)n5[C@H]4[C@H](O)[C@@H]4O[C@H]34)on2)c(C)c1,-0.991,-0.752 (inactive),-1.89 (inactive),-0.297 (inactive),-0.242 (inactive),0.615 (inactive),0.663 (inactive),0.421 (inactive),-2.22,-0.196,2.08 (inactive),0.0933,0.173,-4.69 (inactive)
CO[C@@H]1COC(=O)CC=C[C@@H](C)[C@@H]2C=C[C@H](O)[C@@H](COC(=O)[C@H](C)NC(=O)CC=C[C@H]1C)O2,0.592,-0.0997 (inactive),0.945 (inactive),-1.15 (inactive),-0.786 (inactive),-1 (inactive),0.574 (inactive),-0.637 (inactive),1.61,-0.102,0.78 (inactive),0.437,-0.117,-3.61 (inactive)
C[C@H]1CC[C@@H](C(=O)O)N[C@@H]1c1ccc(C#CCN(C)C)cc1,0.378,-1.07 (inactive),0.584 (inactive),0.666 (inactive),-0.458 (inactive),-0.191 (inactive),0.554 (inactive),0.15 (inactive),0.22,0.256,0.908 (inactive),0.512,-0.0492,-1.16 (inactive)
COC(=O)CC=C[C@@H](C)[C@H](OC)c1ccccc1Br,-0.327,-1.15 (inactive),-0.397 (inactive),-2.6 (inactive),-0.655 (inactive),0.791 (inactive),0.25 (inactive),-0.129 (inactive),0.0866,-0.241,-0.575 (inactive),-0.412,0.805,-0.0487 (inactive)
CC(CCC(=O)OC[C@H]1O[C@H](C#Cc2ccccc2)C=C[C@@H]1Oc1ccc(C)cc1)=NO[C@@H](C)c1cn([C@H](CO)Cc2ccccc2)nn1,0.0474,0.542 (inactive),0.925 (inactive),-2.15 (inactive),-0.786 (inactive),-0.0398 (inactive),-0.26 (inactive),-1.24 (inactive),0.911,-0.338,0.692 (inactive),0.54,-1.02,-2.38 (inactive)

# Reference: PubChem BioAssay
